# Results as given in PubChem BioAssay (Tox21).
# A number with no mark means an inactive call. Results filed as inconclusive are left out. A call without a number means that no potency is given here. Active and inactive are the calls of the source. Unless noted, calls come from the whole dose curve; as a rule, active = well fitted curve in the direction sought with a large enough effect in the repeat runs; inconclusive = weak or mixed curves; inactive = no such curve, though single readings can be large; an effect the other way counts as inactive or inconclusive.
# Columns and labels:
# [1] = target: Luciferin 4-monooxygenase (Photinus pyralis) (UniProt P08659); assay: qHTS assay to identify small molecule inhibitors of firefly luciferase (AID 1224835); note: nearly all actives have a fitted effect of over 25% in size
# Chain of Luciferin 4-monooxygenase (Photinus pyralis) (P08659 whole entry, looked up): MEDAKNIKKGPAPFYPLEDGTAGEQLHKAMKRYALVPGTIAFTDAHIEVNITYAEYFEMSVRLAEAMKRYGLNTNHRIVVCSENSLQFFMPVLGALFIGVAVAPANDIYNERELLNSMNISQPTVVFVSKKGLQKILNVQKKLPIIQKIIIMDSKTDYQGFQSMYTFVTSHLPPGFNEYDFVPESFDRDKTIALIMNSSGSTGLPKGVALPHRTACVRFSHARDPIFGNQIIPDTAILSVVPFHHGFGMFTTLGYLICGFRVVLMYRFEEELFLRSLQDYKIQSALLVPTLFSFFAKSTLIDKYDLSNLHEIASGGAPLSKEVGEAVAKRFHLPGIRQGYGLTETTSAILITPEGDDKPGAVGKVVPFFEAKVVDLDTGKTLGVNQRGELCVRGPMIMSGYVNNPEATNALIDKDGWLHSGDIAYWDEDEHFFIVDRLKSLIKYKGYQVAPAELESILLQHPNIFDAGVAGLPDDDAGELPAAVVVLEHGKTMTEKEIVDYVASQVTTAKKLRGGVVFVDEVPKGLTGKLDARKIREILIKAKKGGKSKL
# In short: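 Inhibition of purified Photinus luciferase is measured by luminescence. Substrate levels (D-luciferin, ATP) sit at their KM values. Each compound is tested in a concentration series.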
# [2] = qHTS assay to identify small molecule agonists of the constitutive androstane receptor (CAR) signaling pathway - cell viability counter screen (AID 1224836); note: nearly all actives have a fitted effect of over 45% in size
# In short: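 Compound titrations (15 concentrations) went onto HepG2-CYP2B6-hCAR cells 4 h after seeding, alongside PK11195 at a final 0.75 uM; a 23 h, 37 C/5% CO2 incubation preceded CellTiter-Fluor viability measurement.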
# [3] = qHTS assay to identify small molecule antagonists of the constitutive androstane receptor (CAR) signaling pathway - cell viability counter screen (AID 1224837); note: nearly all actives have a fitted effect of over 45% in size
# In short: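 To flag cytotoxic false antagonists, HepG2 hCAR/CYP2B6-2.2kb cells were treated 23 hr with 15-concentration compound series and 50 nM CITCO at 37 C/5% CO2; CellTiter-Fluor fluorescence was the measured end point.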
# [4] = target: Nuclear receptor subfamily 1 group I member 3 (Homo sapiens) (UniProt Q14994); assay: qHTS assay to identify small molecule antagonists of the constitutive androstane receptor (CAR) signaling pathway (AID 1224838);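 note: HepG2 cells stably expressing hCAR with CYP2B6 luciferase reporter stimulated by CITCO; nearly all actives have a fitted effect of over 40% in size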
# Chain of Nuclear receptor subfamily 1 group I member 3 (Homo sapiens) (Q14994 whole entry, looked up): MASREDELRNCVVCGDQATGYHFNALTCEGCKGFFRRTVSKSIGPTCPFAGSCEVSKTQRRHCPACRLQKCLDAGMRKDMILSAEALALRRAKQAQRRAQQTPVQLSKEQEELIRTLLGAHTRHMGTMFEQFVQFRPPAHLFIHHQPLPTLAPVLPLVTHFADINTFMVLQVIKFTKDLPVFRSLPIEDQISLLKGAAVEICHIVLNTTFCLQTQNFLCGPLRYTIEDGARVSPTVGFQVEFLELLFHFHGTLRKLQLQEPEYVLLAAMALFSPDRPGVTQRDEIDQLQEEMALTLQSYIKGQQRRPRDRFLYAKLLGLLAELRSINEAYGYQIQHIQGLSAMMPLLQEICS
# In short: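 Human hepatoma HepG2 cells expressing hCAR and a CYP2B6 promoter (2.2 kb) luciferase construct; compound titration (15 points) with 50 nM CITCO final, 24 h at 37 C/5% CO2; luminescence via ONE-Glo after 30 min at room temperature.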
# [5] = target: Nuclear receptor subfamily 1 group I member 3 (Homo sapiens) (UniProt Q14994); assay: qHTS assay to identify small molecule agonists of the constitutive androstane receptor (CAR) signaling pathway (AID 1224839); note: nearly all actives have a fitted effect of over 15% in size; note: potency is the fitted concentration of half-maximal effect;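 for activation: HepG2 cells stably carrying human CAR and a CYP2B6 luciferase reporter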
# In short: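 In this screen, CAR-driven CYP2B6 promoter activity is measured by luminescence in HepG2-CYP2B6-hCAR cells after 24 h with test compounds and 0.75 uM PK11195 (final concentration).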
# [6] = qHTS assay to identify small molecule antagonists of the estrogen related receptor signaling pathway with the pleiotropic PPARgamma coactivator (PGC) from Tox21 10K library - cell viability counter screen (AID 1224840; active = well fitted cell-killing curve with a large enough effect in the repeat runs, not every such curve was filed as active; note: nearly all actives have a fitted effect of over 40% in size)
# In short: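 Seeded PGC/ERR cells (2,000/well, 6 h, 37 C/5% CO2) get compound by pin tool; 17.5 h incubation at 37 C; CellTiter-Fluor added, 30 min, fluorescence measured.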
# [7] = qHTS assay to identify small molecule antagonists of the estrogen related receptor signaling pathway with the pleiotropic PPARgamma coactivator (PGC) from Tox21 10K library (AID 1224841; call rule not given here; note: actives are mostly falling curves and most rising ones were filed inactive; nearly all actives have a fitted effect of over 50% in size)
# In short: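 Test chemicals dissolved in DMSO were applied to pre-incubated (6 h) PGC/ERR cells at 2,000 cells/well for an 18 h, 37 C treatment; reporter luminescence was then read using One-Glo.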
# [8] = target: Thyrotropin receptor (Homo sapiens) (UniProt P16473); assay: qHTS assay to identify small molecule agonists of the thyroid stimulating hormone receptor (TSHR) signaling pathway (AID 1224843; calls by dose curve; note: nearly all actives have a fitted effect of over 45% in size)
# Chain of Thyrotropin receptor (Homo sapiens) (P16473 whole entry, looked up): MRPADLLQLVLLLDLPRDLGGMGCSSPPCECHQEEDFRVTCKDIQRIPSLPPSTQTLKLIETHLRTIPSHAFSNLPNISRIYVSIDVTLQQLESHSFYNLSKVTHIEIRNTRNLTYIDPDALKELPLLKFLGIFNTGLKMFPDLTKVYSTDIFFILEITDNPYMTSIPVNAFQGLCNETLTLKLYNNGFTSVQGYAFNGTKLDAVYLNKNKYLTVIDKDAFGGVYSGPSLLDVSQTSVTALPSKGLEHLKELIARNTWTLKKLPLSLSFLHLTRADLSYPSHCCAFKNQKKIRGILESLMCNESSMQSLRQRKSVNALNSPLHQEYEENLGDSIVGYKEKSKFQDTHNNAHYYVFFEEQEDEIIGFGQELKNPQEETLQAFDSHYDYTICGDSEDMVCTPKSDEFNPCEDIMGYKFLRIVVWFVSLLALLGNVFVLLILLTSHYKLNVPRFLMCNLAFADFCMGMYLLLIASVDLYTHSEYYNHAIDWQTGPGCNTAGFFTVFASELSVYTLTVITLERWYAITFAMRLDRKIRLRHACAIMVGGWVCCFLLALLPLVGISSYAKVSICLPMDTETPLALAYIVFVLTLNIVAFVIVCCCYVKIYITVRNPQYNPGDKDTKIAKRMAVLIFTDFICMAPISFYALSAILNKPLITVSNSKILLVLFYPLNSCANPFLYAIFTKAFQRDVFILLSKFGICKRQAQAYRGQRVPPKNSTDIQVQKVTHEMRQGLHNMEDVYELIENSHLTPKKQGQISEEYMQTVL
# In short: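 A cell-based cAMP HTRF format was run in TSHR-transfected HEK293 cells, 800 per well. Treatment: 30 min, room temperature. Detection: 1 h with labelled cAMP and anti-cAMP cryptate. Concentration-response over 15 points, three replicates.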
# [9] = qHTS assay to identify small molecule agonists of the hypoxia (HIF-1) signaling pathway - cell viability counter screen (AID 1224844; calls by dose curve; note: nearly all actives have a fitted effect of over 50% in size)
# In short: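 HRE-bla ME-180; 0.5% dFBS; cpd 17 h, 37C, 5% CO2; CellTiter-Glo lum., 30 min RT, post-FRET read, same wells.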
# [10] = qHTS assay to identify small molecule agonists of H2AX (AID 1224845; active = well fitted activation curve with a large enough effect in the signal ratio in the repeat runs, not every such curve was filed as active; the % refers to the signal ratio)
# In short: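 Phospho-H2AX Ser139 measured by HTRF (ex 320 nm; em 665 and 620 nm) after 24 hr antibody incubation. Compounds, 15 concentrations, 0.76% DMSO, were applied to CHO-K1 cells for 3hr at 37C before lysis.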
# [11] = qHTS assay to identify small molecule agonists of the hypoxia (HIF-1) signaling pathway (AID 1224846; active = well fitted activation curve with a large enough effect in the signal ratio in the repeat runs, not every such curve was filed as active; the % refers to the signal ratio)
# In short: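 Reporter induction in HRE-bla ME-180 cells is taken as agonism: cells sit 5 hrs after plating, receive compounds or DMSO only, incubate 17 hrs at 37C under 5% CO2, and are loaded with CCF4-AM for beta-lactamase FRET measurement.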
# [12] = qHTS assay to identify small molecule agonists of H2AX - cell viability counter screen (AID 1224847; calls by dose curve; note: top concentration of the series differs between compounds; nearly all actives have a fitted effect of over 30% in size)
# In short: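 Read-out: CellTiter-Glo luminescence, 30 min RT. Cells: wild-type CHO-K1, 1000/well, 10% FBS, plated overnight at 37C. Treatment: 15 concentrations, 3 hr, 37C, 0.76% DMSO.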
# [13] = qHTS assay to identify small molecule antagonists of the estrogen related receptor (ERR) signaling pathway from Tox21 library (AID 1224848); note: nearly all actives have a fitted effect of over 50% in size
# In short: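 ERR cell line, 2,000 cells/well. 6 h settle, then compound (DMSO) added; 18 h at 37 C; ONE-Glo luminescence after 30 min RT.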
# [14] = qHTS assay to identify small molecule agonists of the estrogen related receptor (ERR) signaling pathway from Tox21 library (AID 1224849; calls by dose curve; note: nearly all actives have a fitted effect of over 15% in size); conditions: ERR reporter cell line, ONE-Glo luciferase, 18 h; at 92.4 µM (top of the series)
# In short: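 Tox21 compounds tested for ERR agonism in an NTP reporter cell line: 18 h treatment at 37 C, then ONE-Glo luminescence.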
# [15] = qHTS RealTime-Glo MT Cell Viability Assay in HepG2 cells - 24 hour (AID 1224867); note: nearly all actives have a fitted effect of over 50% in size
# In short: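 HepG2 suspension premixed with RealTime-Glo reagents is plated at 600 cells per well and left 5 h at 37 C/5% CO2. Compounds in DMSO then go in, and bioluminescence reflecting viable cell number is recorded over 40 h.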
# [16] = qHTS RealTime-Glo MT Cell Viability Assay in HEK293 cells - 32 hour (AID 1224868)
# In short: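 Reads taken at 0, 8, 16, 24, 32 and 40 h from the same wells. HEK293 cells (600/well) carried RealTime-Glo reagents from seeding, with compound added after a 5 h settle at 37 C.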
# [17] = A CellTox Green Cytotoxicity Assay to monitor cytotoxicity in HEK293 cells - 0 hour (AID 1224869); note: nearly all actives have a fitted effect of over 50% in size
# In short: (§1)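 Tox21 screen in HEK293: membrane-impermeant cyanine dye fluoresces on binding dead-cell DNA; compound pinned 5 h post-seeding, plates held at 37 C, signal read repeatedly through 40 h.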
# [18] = qHTS RealTime-Glo MT Cell Viability Assay in HepG2 cells - 40 hour (AID 1224870); note: nearly all actives have a fitted effect of over 50% in size
# In short: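 Real-time viability: cells seeded at 600 per well together with NanoLuc and cell-permeant prosubstrate, compounds added after 5 h incubation. Luminescence tracked at 0, 8, 16, 24, 32 and 40 h of exposure.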
# [19] = A CellTox Green Cytotoxicity Assay to monitor cytotoxicity in HEK293 cells - 40 hour (AID 1224871); note: nearly all actives have a fitted effect of over 45% in size
# In short: as §1
# [20] = qHTS assay to identify small molecule agonists of the estrogen related receptor signaling pathway with the pleiotropic PPARgamma coactivator (PGC) from Tox21 10K library (AID 1224842); note: nearly all actives have a fitted effect of over 15% in size
# In short: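 Luminescence from One-Glo (30 min, room temperature) measured after PGC/ERR cells had 18 h at 37 C with pinned compound (23 nL in DMSO). Cells had been seeded at 2,000 per well and pre-incubated 6 h.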
SMILES,Potency [1],Potency [2],Potency [3],Potency [4],Potency [5],Potency [6],Potency [7],Potency [8],Potency [9],Potency [10],Potency [11],Potency [12],Potency [13],"activity change, positive = activation [14] [%]",Potency [15],Potency [16],Potency [17],Potency [18],Potency [19],Potency [20]
C=CC(C)(CCC=C(C)C)OC=O (stereo not given),inactive,inactive,inactive,inactive,inactive,inactive,inactive,inactive,inactive,inactive,inactive,inactive,inactive,1.64,inactive,inactive,inactive,inactive,inactive,–
Cc1c(C)c([N+](=O)[O-])c(C(C)(C)C)c([N+](=O)[O-])c1C,inactive,inactive,inactive,inactive,27.3 µM (active),inactive,inactive,–,inactive,inactive,inactive,–,inactive,-6.21,inactive,inactive,inactive,inactive,inactive,inactive
CC(C)CCCCCOC(=O)CCS,inactive,inactive,inactive,inactive,inactive,inactive,inactive,inactive,inactive,inactive,inactive,inactive,inactive,3.69,inactive,inactive,–,inactive,–,inactive
